Drawing on PubChem BioAssay (Tox21), this text covers Potency and activation for 40 molecules.

Inconclusive results are not listed. Where a call stands in place of a potency, no number is given. The source made the active and inactive calls. Calls follow the shape of the dose curve; as a rule, active = well fitted activation curve with a large enough effect in the signal ratio in the repeat runs (not every such curve was filed as active); inconclusive = weak or mixed curves, or effect the other way; inactive = flat fitted curve, though single readings scatter; the % refers to the signal ratio.
Potency is read from the fitted curve at half-maximal effect.

Chain of Estrogen receptor beta (Homo sapiens) (Q92731 whole entry, looked up): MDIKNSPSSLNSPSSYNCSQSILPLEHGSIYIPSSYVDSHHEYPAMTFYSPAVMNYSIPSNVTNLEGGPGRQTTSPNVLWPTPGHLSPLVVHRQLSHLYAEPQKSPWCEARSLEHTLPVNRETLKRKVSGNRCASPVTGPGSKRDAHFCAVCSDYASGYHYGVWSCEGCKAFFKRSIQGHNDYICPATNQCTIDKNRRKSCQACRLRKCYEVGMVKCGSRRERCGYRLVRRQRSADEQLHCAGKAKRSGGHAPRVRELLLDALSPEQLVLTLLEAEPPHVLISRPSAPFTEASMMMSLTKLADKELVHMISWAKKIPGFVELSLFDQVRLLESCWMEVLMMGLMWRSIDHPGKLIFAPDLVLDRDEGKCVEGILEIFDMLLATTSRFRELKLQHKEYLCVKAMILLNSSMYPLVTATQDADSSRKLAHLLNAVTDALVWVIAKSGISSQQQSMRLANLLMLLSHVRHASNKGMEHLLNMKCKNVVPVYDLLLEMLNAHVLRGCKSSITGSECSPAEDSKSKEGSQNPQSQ

For the test, the target named is Estrogen receptor beta (Homo sapiens) (UniProt Q92731). Description: qHTS assay to identify small molecule agonists of the estrogen receptor beta (ER-beta) signaling pathway (AID 1259377). The settings on record: ER-beta-UAS-bla HEK293T, beta-lactamase FRET ratio, 16 h; series mostly up to 92.4 µM. From the text:
U.S. Tox21 Program National Center for Advancing Translational Sciences [NCATS] NIH Chemical Genomics Center [NCGC] U.S. Environmental Protection Agency [EPA] National Institutes of Environmental Health Sciences [NIEHS] National Toxicology Program [NTP] U.S. Food and Drug Administration [FDA] Tox21 Assay Overview: Estrogen receptor (ER), a nuclear hormone receptor, plays an important role in development, metabolic homeostasis and reproduction. Two subtypes of ER, ER-alpha and ER-beta, have similar expression patterns with some uniqueness in both types. Endocrine disrupting chemicals (EDCs) and their interactions with steroid hormone receptors like ER causes disruption of normal endocrine function. To identify the compounds that activate ER signaling, an ER beta-UAS-bla GripTite cell line (Life technologies, Madison, WI, USA) containing a beta-lactamase reporter gene under the control of an Upstream Activator Sequence (UAS) was used to screen Tox21 10K compound library.
Tox21 Assay Protocol Summary: ER-beta-UAS-bla HEK293T cells were dispensed at 2,000 cells/5 uL of assay medium containing 2% charcoal stripped FBS per well into black wall/clear-bottom 1536-well plates using a Multidrop Combi (ThermoFisher Scientific, Waltham, MA) dispenser. After the assay plates were incubated at a 37C and 5% CO2 for 6 hr, 23 nL of compounds dissolved in DMSO, positive controls or DMSO only was transferred to the assay plate by a Pintool station (Kalypsys, San Diego, CA). The plates were incubated at 37C and 5% CO2 for 16 hr. Then 1 uL of LiveBLAzerTM B/G FRET substrate was added using a BioRAPTR FRD (Flying Reagent Dispenser, Aurora Discovery, San Diego, CA). After the plates were incubated at room temperature for 2 hours, fluorescence intensity was measured by an Envision plate reader (PerkinElmer, Shelton, CT).
Turning to `CC(O)(CS(=O)(=O)c1ccc(F)cc1)C(=O)Nc1ccc(C#N)c(C(F)(F)F)c1` (stereo not given), the Potency entry was “inactive”. Still for that read-out and setting: the entry for `CC(Cl)C(C)Cl` (stereo not given) is “inactive”. As for `Oc1ccc(Cl)c(Cl)c1Cl`, the Potency entry was “inactive”. Still for that read-out and setting: the entry for `OC(c1ccc(Cl)cc1)(c1ccc(Cl)cc1)c1cccnc1` is “inactive”; for `C=C(C#N)CCC#N` it is “inactive”; for `O=C1c2ccccc2C(=O)C1C(=O)C(c1ccccc1)c1ccccc1` it is “inactive”.

`Brc1ccccc1`: the Potency result was “inactive”. On the same count and under the same terms, as for `Cn1sc(Cl)cc1=O`, the entry is “inactive”; as for `CCOP(=O)(OCC)Oc1ccc([N+](=O)[O-])cc1`, “inactive”. On to `Cc1ccccc1CCl`, for which the Potency result is “inactive”. On to `O=C(CBr)Nc1ccc(Cl)cc1C(=O)c1ccccc1F`, for which the Potency result is “inactive”. Same read-out and setting: the entry for `Clc1cccc(SC2CCNCC2)n1` is “inactive”.

Take `Cc1ccc(N)cc1C`: the Potency result is “inactive”.

For the molecule `COc1cc(Cl)c(OC)cc1Cl`, the Potency entry was “inactive”. With `CN1[C@@H]2CC[C@H]1CC(OC(=O)c1cc(Cl)cc(Cl)c1)C2` (stereo not given in full), the Potency result was “inactive”.

For the molecule `NCC(CC(=O)O)c1ccc(Cl)cc1` (stereo not given), the activation is -2.59% [at 0.348 µM] (inactive). As for `C#CCOC(C(=O)OCCN(C)C)(c1ccccc1)c1ccccc1`, the Potency result is “inactive”. Same read-out and setting: the entry for `C[N+](C)(C)CCCl` is “inactive”.

Take `CN(C)c1ccc(N(C)C)cc1`: the Potency result is “inactive”. The same measure, in the same setting: the entry for `C=CC(=O)OCC(C)O` (stereo not given) is “inactive”; for `ClCc1cccc(Cl)c1` it is “inactive”. The same measure, in the same setting: as for `NS(=O)(=O)C(F)(F)C(F)(F)C(F)(F)C(F)(F)C(F)(F)C(F)(F)C(F)(F)C(F)(F)F`, the entry is “inactive”.

Turning to `COc1ccc(-c2ccccc2)cc1NNC(=O)OC(C)C`, the Potency result is “inactive”. On the same count and under the same terms, as for `O=Cc1ccc2c(c1)OCO2`, the entry is “inactive”; as for `Cc1cc(=O)[nH]o1`, “inactive”; as for `S=C=NCc1ccccc1`, “inactive”. Same read-out and setting: as for `CC1C(=O)C[C@]2(C(C)C)C[C@H]12` (stereo not given in full), the entry is “inactive”. Same read-out and setting: as for `Cc1c(F)c(F)c(COC(=O)C2C(/C=C(\Cl)C(F)(F)F)C2(C)C)c(F)c1F` (stereo not given), the entry is “inactive”.

`CCCN(CC1CC1)c1c([N+](=O)[O-])cc(C(F)(F)F)cc1[N+](=O)[O-]`: the Potency entry was “inactive”. On the same count and under the same terms, as for `CC/C(=N\OC/C=C/Cl)C1=C(O)CC(C2CCOCC2)CC1=O` (stereo not given), the entry is “inactive”. Regarding `CO[C@@H]1[C@H](OC(=O)NC(=O)CCl)CC[C@]2(CO2)[C@H]1[C@@]1(C)O[C@@H]1CC=C(C)C`, the activation was -2.62% [at 19 µM] (inactive). With `C[C@H]1CNCCc2ccc(Cl)cc21`, the Potency entry was “inactive”.

On to `C[C@]12CC[C@H]3[C@@H](CCC4=CC(=O)CC[C@@H]43)[C@@H]1CC[C@@H]2OC(=O)CCC1CCCCC1`, for which the Potency was 1190 nM (active).

Turning to `CC(C)=CCOc1c2occc2cc2ccc(=O)oc12`, the Potency result is “inactive”.

Turning to `Clc1ccc(C(OCCN2CCCCC2)c2ccccc2)cc1` (stereo not given), the Potency entry was “inactive”.

`CCCCc1c(C)nc(NCC)nc1OS(=O)(=O)N(C)C`: the Potency result is “inactive”. Same read-out and setting: as for `CCOP(=S)(OCC)Oc1cc(Cl)c(Br)cc1Cl`, the entry is “inactive”; as for `CC(=O)[C@H]1CC[C@H]2[C@@H]3CC[C@H]4C[C@](C)(O)CC[C@]4(C)[C@H]3CC[C@]12C`, “inactive”.

With `C=CC[C@]1(O)CC[C@H]2[C@@H]3CCC4=CC(=O)CCC4=C3C=C[C@@]21C`, the Potency entry is “inactive”. The same measure, in the same setting: as for `CC(C)(C)c1cc([N+](=O)[O-])cc([N+](=O)[O-])c1O`, the entry is “inactive”.
